Screening results deposited in PubChem by National Center for Advancing Translational Sciences (NCATS).
VDR inh: blocks the human vitamin D receptor; P11473; 400,000 compounds, 0.93% hits; Potency, µM, hits mostly inhibitors; AID 504847; VDR-SRC2-3 peptide fluorescence polarization, 2 h
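Compounds are added to VDR with labelled SRC2-3 coactivator peptide and held 2 h at room temperature. Inhibition of the VDR–peptide interaction is then read as a change in fluorescence polarization.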
TrxR1 substrate: rat thioredoxin reductase 1 substrate activity. purified TrxR1 substrate turnover, NADPH consumption readout. Potency, µM (doses to about 114 µM). 390,000 compounds, 0.01% hits; also: nearly all actives have a fitted effect of over 50% in size
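Rat TrxR1, dispensed at 90 nM, was prereduced with 400 uM NADPH (final) for 5 min at ~22 deg C, then incubated with compound 15 min before 400 uM selenite. A first-read NADPH fluorescence drop versus no-compound background flagged substrates.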
GCN5L2 inh: GCN5L2 (KAT2A) acetyltransferase inhibition; Q92830; GCN5L2 HAT assay, ThioGlo1 CoA-SH fluorescence; Potency, µM (series often up to 58.9 µM), usual class: inhibitors; 390,000 compounds, 0.21% hits; AID 504327
Target sequence (Q92830 whole entry, looked up): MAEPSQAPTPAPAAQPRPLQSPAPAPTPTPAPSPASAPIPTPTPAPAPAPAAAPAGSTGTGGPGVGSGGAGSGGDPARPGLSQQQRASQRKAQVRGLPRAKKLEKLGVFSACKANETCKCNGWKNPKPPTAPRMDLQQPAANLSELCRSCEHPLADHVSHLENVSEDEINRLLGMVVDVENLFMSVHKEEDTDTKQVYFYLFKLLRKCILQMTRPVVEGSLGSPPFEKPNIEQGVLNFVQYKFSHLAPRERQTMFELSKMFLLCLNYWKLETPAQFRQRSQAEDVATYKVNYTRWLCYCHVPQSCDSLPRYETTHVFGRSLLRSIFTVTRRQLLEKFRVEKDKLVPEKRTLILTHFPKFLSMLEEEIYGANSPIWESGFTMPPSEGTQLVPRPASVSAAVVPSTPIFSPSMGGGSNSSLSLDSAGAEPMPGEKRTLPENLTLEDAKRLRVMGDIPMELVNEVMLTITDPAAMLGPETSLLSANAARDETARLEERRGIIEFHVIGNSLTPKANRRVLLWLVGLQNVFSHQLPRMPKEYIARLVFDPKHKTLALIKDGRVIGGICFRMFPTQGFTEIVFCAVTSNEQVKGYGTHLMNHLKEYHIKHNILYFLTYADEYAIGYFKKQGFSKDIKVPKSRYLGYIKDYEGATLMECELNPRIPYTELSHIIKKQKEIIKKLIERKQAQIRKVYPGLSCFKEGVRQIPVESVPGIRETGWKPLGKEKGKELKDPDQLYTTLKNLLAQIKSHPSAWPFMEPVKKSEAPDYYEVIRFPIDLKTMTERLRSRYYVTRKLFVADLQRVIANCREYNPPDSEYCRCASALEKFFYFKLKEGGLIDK
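GCN5L2 (20 nM) in 50mM HEPES pH 7.5, 0.1mM EDTA, 0.01% Tween-20 preincubated 15 min with compounds at room temperature. Reaction started with H3(1-25) 75uM, acetyl-CoA 70uM, ThioGlo1 50uM; CoA-thiol fluorescence (Ex340/Em540) read at 0 and 20 min.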
TrxR1 inh: blocks rat thioredoxin reductase 1; O89049; recombinant rTrxR1, NADPH fluorescence consumption, selenite substrate; Potency, µM (doses to about 114 µM), hits mostly inhibitors; 390,000 compounds, 1% hits; also: nearly all actives have a fitted effect of over 65% in size
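Rat TrxR1 (90 nM in the dispensed reagent) was pre-reduced with 400 uM NADPH for 5 min at room temperature, then incubated with compound for 15 min. After 400 uM selenite was added, NADPH fluorescence (Ex 340/Em 450 nm) was followed for 8 min.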
A number is an active result; ! = repeats disagree; [ ] = dose if it differs, or a comment. In the library only some 1.8% were active in any assay of this set; here they are far more common. Calls follow the shape of the dose curve; as a rule, active = well fitted curve in the direction sought with a large enough effect; inconclusive = small, poorly fitted or top-dose-only effect, or another doubt; inactive = no such curve, though single readings can be large; an effect the other way counts as inactive or inconclusive.

Cc1ccc(NC(=S)NNC(=S)Nc2ccc(C)cc2C)cc1 was read as VDR inh 44.7µM, TrxR1 substrate inactive, GCN5L2 inh inactive and TrxR1 inh inactive.
Screening O=C1CCCCCN1Sc1ccccc1 returned VDR inh 13µM, TrxR1 substrate inactive, GCN5L2 inh inactive and TrxR1 inh inactive.
Screening CNc1n[nH]c(=S)s1 returned VDR inh inconclusive, TrxR1 substrate inactive, GCN5L2 inh inconclusive and TrxR1 inh inactive.
For Cn1c(-c2ccccc2)c(C(=O)CC#N)c2ccccc21 the results were VDR inh inactive, TrxR1 substrate inactive, GCN5L2 inh inactive and TrxR1 inh inactive.
COc1ccc(C(=O)n2nnc3ccccc32)cc1Br was read as VDR inh inactive, TrxR1 substrate inactive, GCN5L2 inh inactive and TrxR1 inh 4µM.
For O=[N+]([O-])c1cc(S(=O)(=O)N2CCCCCC2)ccc1F the results were VDR inh inactive, TrxR1 substrate inactive, GCN5L2 inh inactive and TrxR1 inh 32µM.
`COc1cc(OC)c(C(=O)CCC(=O)O)cc1OC` gave VDR inh inactive, TrxR1 substrate inactive, GCN5L2 inh inactive and TrxR1 inh inactive.
O=C(CCN1CCCC1Cc1ccccc1)c1ccc2c(c1)OCCO2 (configuration not stated) was read as VDR inh 35.5µM, TrxR1 substrate inactive and TrxR1 inh 0.316µM.
`O=C1CCC(C(=O)N2CCSCC2)CN1Cc1ccc(Cl)cc1` (configuration not stated) gave VDR inh inactive, TrxR1 substrate inactive, GCN5L2 inh inactive and TrxR1 inh 45µM.
Screening CCOC(=O)CCSc1n[nH]c(=S)s1 returned VDR inh inactive, TrxR1 substrate inactive, GCN5L2 inh inconclusive and TrxR1 inh inactive[11.4 µM].
`CCCCCC#CCC#CCC#CCC#CCCCC(=O)O` gave GCN5L2 inh 2.24µM.
CC(O)COCC1OC2OC3C(COCC(C)O)OC(OC4C(COCC(C)O)OC(OC5C(COCC(C)O)OC(OC6C(COCC(C)O)OC(OC7C(COCC(C)O)OC(OC8C(COCC(C)O)OC(OC1C(OCC(C)O)C2OCC(C)O)C(OCC(C)O)C8OCC(C)O)C(OCC(C)O)C7OCC(C)O)C(OCC(C)O)C6OCC(C)O)C(OCC(C)O)C5OCC(C)O)C(OCC(C)O)C4OCC(C)O)C(OCC(C)O)C3OCC(C)O (configuration not stated) was read as TrxR1 substrate inactive and TrxR1 inh inactive.
For CCCC1Nc2ccc(C(=O)O)cc2C2C=CCC12 (configuration not stated) the results were VDR inh inactive, TrxR1 substrate inactive, GCN5L2 inh inactive and TrxR1 inh 50µM.
Screening COc1ccc(OC)c(-n2nnnc2SCC(=O)N2CCN(C(=O)c3ccco3)CC2)c1 returned VDR inh 70.8µM, TrxR1 substrate inactive, GCN5L2 inh inactive and TrxR1 inh inactive.
`C[C@H](O)CON1C(=O)c2ccccc2C1=O` gave VDR inh inactive.
`O=C1ON=C(c2ccccc2)/C1=C/c1cccnc1` gave VDR inh inactive, TrxR1 substrate inactive, GCN5L2 inh inactive and TrxR1 inh inactive.
`C=C(CN(C)C)C(=O)c1cc(OC)c(OC)cc1OC` gave VDR inh 50µM, TrxR1 substrate inactive and TrxR1 inh 1.8µM.
c1ccc2nccnc2c1 was read as TrxR1 substrate inactive and TrxR1 inh inconclusive.
`CCOC(=O)c1ccc2c(c1)C1C=CCC1C(C(=O)O)N2` (configuration not stated) gave GCN5L2 inh 20µM.
Screening COc1ccc(C(=S)NC2CCCCC2)cc1 returned VDR inh 89.1µM, TrxR1 substrate inactive, GCN5L2 inh inactive and TrxR1 inh inactive.
`COC(CN(C(=O)CCl)C(C(=O)NC1CCCCC1)c1ccc(Cl)cc1)OC` (configuration not stated) gave VDR inh inactive, TrxR1 substrate inactive, GCN5L2 inh inactive and TrxR1 inh 35µM.
`COc1ccc(C(c2oc(CO)cc(=O)c2O)c2oc(CO)cc(=O)c2O)cc1` gave VDR inh inactive, TrxR1 substrate inactive, GCN5L2 inh inactive and TrxR1 inh inactive.
For CCn1cc(S(=O)(=O)c2ccccc2)c(=O)c2cc(F)c(N3CCCC3)cc21 the results were VDR inh inactive, TrxR1 substrate inactive, GCN5L2 inh inactive and TrxR1 inh inactive.
CCCc1[nH][nH]c(=O)c1C(c1cccc(Cl)c1)C(C#N)C#N (configuration not stated) was read as VDR inh inactive, TrxR1 substrate inactive, GCN5L2 inh inactive and TrxR1 inh inconclusive.
For c1ccc(CNc2nc(-c3cccnc3)nc3ccccc23)cc1 the results were VDR inh 18µM!, TrxR1 substrate inactive, GCN5L2 inh inconclusive and TrxR1 inh inactive.
